Compound activity from PubChem BioAssay.
GDH-TPI counter-1 – GDH-TPI coupled enzyme inhibition counter-screen. GDH-TPI coupled enzyme counterscreen, NADH absorbance. inhibition, % at 4.8 µM. 1.2% of 360,000 active. AID 588335; in the data active = inhibition above about 30%;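 also: 0% = DMSO wells and 100% = wells lacking the enzyme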
BioA inh – BioA (M. tuberculosis) enzyme inhibition | purified M. tuberculosis BioA enzyme, plate reader | inhibition, % at 9.99 µM | 0.096% of 360,000 active | AID 602481; in the data active = inhibition above about 40%
FBA Mtb inh – Mtb fructose-bisphosphate aldolase inhibition. purified M. tuberculosis FBA, fluorescence read-out. P9WQA3. 2.3% of 360,000 active. inhibition, % at 1 µM;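 also: 0% = vehicle and 100% = reference inhibitor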
Rv3671c protease – Rv3671c (M. tuberculosis) protease inhibition; P9WHR9; inhibition, % at 5.96 µM; 0.048% of 320,000 active; AID 2606; in the data active = inhibition above about 38%;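 also: extracellular domain of Rv3671c used as enzyme; 0% = enzyme with DMSO and 100% = no enzyme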
Target sequence (P9WHR9 whole entry, looked up, the tested form may be a part): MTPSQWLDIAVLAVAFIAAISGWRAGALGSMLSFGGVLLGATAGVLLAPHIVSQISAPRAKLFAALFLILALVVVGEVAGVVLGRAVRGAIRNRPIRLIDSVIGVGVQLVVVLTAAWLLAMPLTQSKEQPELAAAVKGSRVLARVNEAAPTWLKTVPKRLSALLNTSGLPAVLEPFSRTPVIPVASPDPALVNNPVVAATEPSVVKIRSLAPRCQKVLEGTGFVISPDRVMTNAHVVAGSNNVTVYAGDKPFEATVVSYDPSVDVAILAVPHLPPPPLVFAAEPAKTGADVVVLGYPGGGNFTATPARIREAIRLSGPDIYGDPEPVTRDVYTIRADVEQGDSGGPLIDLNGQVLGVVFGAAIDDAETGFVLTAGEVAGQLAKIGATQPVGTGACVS
FadD28 FP inh – blocks FadD28 binding to the bisubstrate probe. fluorescence polarization. 0.22% of 360,000 active. inhibition, % at 12.5 µM; in the data active = inhibition above about 8.5%, passing the limit was not always enough
Mtb FBA confirm – Mtb FBA inhibition, confirmed. shares compounds with FBA Mtb inh. purified M. tuberculosis FBA, fluorescence read-out. AID 651616. 78% of 5,600 active. inhibition, % at 1 µM;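 also: 0% = vehicle wells and 100% = reference inhibitor wells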
GDH-TPI counter-2 – GDH-TPI inhibition counter-screen for FBA inhibitors | shares compounds with FBA Mtb inh | GDH-TPI coupled enzyme counterscreen, fluorescence | 81% of 5,600 active | inhibition, % at 1 µM; in the data active = inhibition above about 10%
Numbers without * were called inactive; / = no result shown; + = active, no number. Most compounds without a hit are left out; they make up all but 3% or so of the library. Rule as the data show it, unless noted: active = inhibition above about 27%; inactive = the rest.

SMILES | GDH-TPI counter-1 | BioA inh | FBA Mtb inh | Rv3671c protease | FadD28 FP inh | Mtb FBA confirm | GDH-TPI counter-2
COc1ccc(/C=N/NC(=O)c2cc[n+]([O-])cc2)cc1OC | 20.7 | -0.8 | -1.0 | -1.7 | 1.7 | / | /
COCCn1c(N)c(C(=O)NCc2cccs2)c2nc3ccccc3nc21 | -10.9 | 3.3 | 101.4* | -83.6 | -1.7 | 116.4* | 76.9*
CCOC(=O)c1sc2cccc(Cl)c2c1N | 5.3 | 0.1 | 2.3 | 3.0 | 0.6 | / | /
Cc1ccc(S(=O)(=O)Nc2ccc3c(c2)C(=O)N([C@@H](C)CO)C[C@H](C)[C@H](CN(C)S(=O)(=O)c2cn(C)cn2)OCCCC[C@@H](C)O3)cc1 | / | -0.8 | / | / | / | / | /
CNc1cncc(-c2cc(C)c(O)c(C)c2)n1 | 14.6 | 0.8 | 20.4 | / | -0.9 | / | /
CCOC(=O)C1CCN(C(=O)Nc2ccc3nc(C)c(C)nc3c2)CC1 | 11.4 | 2.7 | 78.1* | 3.3 | -3.5 | 114.6* | 77.1*
CC(C#N)Sc1ncnc2sc3c(c12)CCC3 (stereo unspecified) | -6.5 | -1.0 | -2.3 | -0.8 | -4.4 | / | /
N=c1c(S(=O)(=O)c2ccc(Cl)cc2)cc2c(=O)n3ccccc3nc2n1Cc1ccco1 | 14.6 | -0.2 | 56.2* | -4.3 | -7.8 | 141.8* | 106.9*
Cc1ccc(Cn2c(=N)c(C#N)cc3c(=O)n4cccc(C)c4nc32)cc1 | / | / | / | -12.9 | / | / | /
CO[C@@H]1CN(C)C(=O)c2ccc(NS(C)(=O)=O)cc2OC[C@@H](C)N(C(=O)C2CC2)C[C@H]1C | / | -0.9 | / | / | / | / | /
O=C(N/N=C/c1ccccc1Cl)c1cccc(F)c1 | 7.8 | 3.1 | -0.1 | 6.2 | -1.9 | / | /
Cc1noc(C)c1S(=O)(=O)Nc1ccc2c(c1)C(=O)N([C@H](C)CO)C[C@H](C)[C@@H](CN(C)C(=O)Nc1ccccc1)OCCCC[C@@H](C)O2 | / | 0.3 | / | / | / | / | /
CC1=CC(=O)Nc2ncccc2O1 | 19.5 | -1.4 | 60.8* | / | -1.8 | 83.8* | 75.9*
CCOC(=O)c1nc2cc3n(c(C)c-2c1C)C(C)C(C)=C3C (stereo unspecified) | 2.6 | 0.4 | 36.9* | -2.4 | 0.3 | 63.5* | 50.0*
COC(=O)c1cnn2c(C)c(Cc3cccc(F)c3)c(C)nc12 | 8.1 | 4.3 | 42.5* | -1.7 | -1.7 | 7.3 | 1.1
CC(=O)Nc1ccc(S(=O)(=O)Nc2cccc(-c3nc4ccccc4o3)c2)cc1 | 3.5 | 3.4 | 55.2* | -37.2 | -11.9 | 57.7* | 53.0*
Cc1noc(C)c1NC(=O)N(C)C[C@H]1Oc2ccc(N(C)C)cc2CC(=O)N([C@@H](C)CO)C[C@H]1C | / | 0.1 | / | / | / | / | /
CC(C)C1OC2(C)OC(=N)C1(C#N)C(C#N)(C#N)C2c1ccccc1 (stereo unspecified) | 5.8 | -6.6 | 50.0* | -6.9 | 2.1 | 94.3* | 82.2*
O=C(Nc1ncc2c(n1)-c1ccccc1CC2)c1ccccc1 | 2.2 | 3.6 | -0.2 | 1.1 | -1.2 | / | /
N#Cc1cc2c(nc1SCC(=O)O)CCCCC2 | 6.5 | / | -0.6 | -2.4 | -3.5 | / | /
Cc1c(O)cnc2nn(-c3ccccc3)c(=N)n12 | / | / | 90.9* | / | -0.7 | 81.2* | 52.0*
C=CCn1c2ccccc2n2nc(C)c(=O)nc12 | 12.8 | -0.3 | 22.2 | -6.0 | -0.9 | / | /
COc1ccccc1-n1c(=O)[nH]c2c(C(N)=O)nc(C3CCCCC3)nc21 | 17.5 | 0.8 | 27.2* | 4.0 | -4.1 | + | +
O=C(NNC(=O)c1nn(-c2ccc(F)cc2)ccc1=O)c1ccc(Cl)cc1 | 14.8 | -2.7 | 2.2 | 0.8 | -1.2 | / | /
CC1(C)Cc2c(C#N)c(NCC3CCCO3)nc(-c3ccco3)c2CO1 (stereo unspecified) | 15.2 | -2.9 | 29.6* | -1.1 | -0.4 | + | +
SMILES | GDH-TPI counter-1 | BioA inh | FBA Mtb inh | Rv3671c protease | FadD28 FP inh | Mtb FBA confirm | GDH-TPI counter-2
Cc1c(OCC(=O)NC2CC(C)(C)NC(C)(C)C2)ccc2c1oc(=O)c1ccccc12 | 17.7 | -0.5 | 63.2* | -5.8 | -5.3 | 49.8* | 58.9*
COc1ccc(-c2oc3ccccc3c2C(=O)Oc2ccccc2)cc1 | 2.0 | -3.0 | 90.5* | -12.3 | -0.6 | 28.8* | 26.6*
C[C@@H]1CN([C@H](C)CO)C(=O)c2cc(NC(=O)CCC(F)(F)F)ccc2O[C@@H](C)CCCCO[C@H]1CN(C)C(=O)C1CCCCC1 | / | 4.6 | / | / | / | / | /
CC(C)Oc1cccc(-c2cc(C(=O)NN3CCOCC3)c3ccccc3n2)c1 | 13.7 | -0.3 | -1.8 | 0.5 | -1.3 | / | /
CCCC(=O)Nc1ccc2c(c1)C(=O)N(C)[C@@H]1CC[C@@H](CC(=O)O)O[C@@H]1CO2 | / | -1.8 | / | / | / | / | /
CCc1cc(=O)n2c([nH]c3ccccc32)c1C#N | 1.2 | -0.1 | 66.3* | -25.7 | -0.6 | 59.6* | 50.3*
COc1ccc(S(=O)Cc2ccc(C(=O)NCc3cccc(OC)c3)o2)cc1 (stereo unspecified) | -4.3 | 0.2 | 28.6* | -3.4 | -2.5 | 57.7* | 42.0*
COc1ccc2[nH]c3c(=O)n4c(nc3c2c1)SCC4 | 7.6 | / | 49.7* | -15.0 | 0.8 | 12.5 | 9.7
N#Cc1c(Cl)nc(Cl)c2c1CCN(Cc1ccccc1)C2 | 0.7 | / | 92.6* | -5.6 | -1.2 | + | +
COC(=O)c1ccc2ccn(CC(=O)NC(C)C)c2c1 | -4.5 | -0.7 | 85.2* | 2.6 | -0.5 | 190.9* | 142.7*
Cc1cc([N+](=O)[O-])nn1Cc1ccc(C(=O)N/N=C/c2ccc(F)cc2)cc1 | -5.4 | 0.4 | 0.8 | 0.8 | -3.0 | / | /
Cc1ccccc1S(=O)(=O)N1C[C@@H](O)COC[C@H]2O[C@H](CC(=O)O)CC[C@@H]21 | / | -0.2 | / | / | / | / | /
CCc1cc(=O)oc2c(C)c(OC(C)C(=O)NCC3CCC(C(=O)O)CC3)ccc12 (stereo unspecified) | 5.9 | 1.4 | 7.4 | 9.8 | -2.5 | / | /
COc1ccc(COCC(O)CN2CCC(CN3C(=O)c4cccc5cccc(c45)C3=O)CC2)cc1OC (stereo unspecified) | 14.4 | / | 30.4* | -9.4 | -4.7 | -1.0 | -2.3
COC1(OC)N=C(N)C2(C#N)C(c3ccccc3)NC(C)=CC12C#N (stereo unspecified) | -2.0 | / | 61.6* | 3.8 | -2.8 | + | +
COc1ccc2oc(C(=O)OCC(=O)N(C)c3ccccc3)c(C)c2c1 | -2.4 | -0.5 | 35.3* | -1.8 | -0.1 | 128.3* | 101.2*
CCC(=O)N1[C@H](CO)[C@@H](c2ccccc2)[C@@H]1CN(CC)C(=O)NC1CCCC1 | / | 4.1 | / | / | / | / | /
Nc1ncc2c(n1)-c1ccoc1CC2 | 18.9 | -0.8 | 36.4* | -1.8 | 0.1 | 124.8* | 103.4*
CS(=O)(=O)N(CC(=O)NC1CCCCCC1)Cc1ccc(Cl)cc1 | 10.2 | -1.0 | 4.0 | 3.9 | 0.2 | / | /
c1csc(-c2nc3ccccc3[nH]2)c1 | 7.6 | -5.2 | 47.7* | 3.7 | -3.2 | 63.3* | 47.1*
